Data as given in PubChem BioAssay.
Active and inactive are the calls of the source.

Columns and labels:
[1] = compounds binding Alexa647 anti-His antibody – biochemical, small-molecule microarray, 635 nm fluorescence, artefact control for SMM control protein annotation, primary screen (AID 1128); conditions: higher = more signal;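 note: score merges feature fluorescence with signal-to-noise for each printed compound spot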
[2] = test system: Human papillomavirus type 1a E7 protein (residues 1-88); assay: HPV1a E7 small-molecule binders, primary screen, biochemical, small-molecule microarray, residues 1-88, 635 nm (AID 1129); conditions: small-molecule microarray binding, fluorescence 635 nm; higher = more signal
[3] = target: Focal adhesion kinase 1 (Homo sapiens) (UniProt Q05397); assay: PTK2 protein binding on printed compound slides – biochemical, small-molecule microarray, 635/667 nm fluorescence, BSA, DTT, primary screen (AID 1130); conditions: 635 nm fluorescence, higher = more signal;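 note: composite of spot emission at 667 nm and signal to noise over triplicate slides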
Chain of Focal adhesion kinase 1 (Homo sapiens) (Q05397 whole entry, looked up): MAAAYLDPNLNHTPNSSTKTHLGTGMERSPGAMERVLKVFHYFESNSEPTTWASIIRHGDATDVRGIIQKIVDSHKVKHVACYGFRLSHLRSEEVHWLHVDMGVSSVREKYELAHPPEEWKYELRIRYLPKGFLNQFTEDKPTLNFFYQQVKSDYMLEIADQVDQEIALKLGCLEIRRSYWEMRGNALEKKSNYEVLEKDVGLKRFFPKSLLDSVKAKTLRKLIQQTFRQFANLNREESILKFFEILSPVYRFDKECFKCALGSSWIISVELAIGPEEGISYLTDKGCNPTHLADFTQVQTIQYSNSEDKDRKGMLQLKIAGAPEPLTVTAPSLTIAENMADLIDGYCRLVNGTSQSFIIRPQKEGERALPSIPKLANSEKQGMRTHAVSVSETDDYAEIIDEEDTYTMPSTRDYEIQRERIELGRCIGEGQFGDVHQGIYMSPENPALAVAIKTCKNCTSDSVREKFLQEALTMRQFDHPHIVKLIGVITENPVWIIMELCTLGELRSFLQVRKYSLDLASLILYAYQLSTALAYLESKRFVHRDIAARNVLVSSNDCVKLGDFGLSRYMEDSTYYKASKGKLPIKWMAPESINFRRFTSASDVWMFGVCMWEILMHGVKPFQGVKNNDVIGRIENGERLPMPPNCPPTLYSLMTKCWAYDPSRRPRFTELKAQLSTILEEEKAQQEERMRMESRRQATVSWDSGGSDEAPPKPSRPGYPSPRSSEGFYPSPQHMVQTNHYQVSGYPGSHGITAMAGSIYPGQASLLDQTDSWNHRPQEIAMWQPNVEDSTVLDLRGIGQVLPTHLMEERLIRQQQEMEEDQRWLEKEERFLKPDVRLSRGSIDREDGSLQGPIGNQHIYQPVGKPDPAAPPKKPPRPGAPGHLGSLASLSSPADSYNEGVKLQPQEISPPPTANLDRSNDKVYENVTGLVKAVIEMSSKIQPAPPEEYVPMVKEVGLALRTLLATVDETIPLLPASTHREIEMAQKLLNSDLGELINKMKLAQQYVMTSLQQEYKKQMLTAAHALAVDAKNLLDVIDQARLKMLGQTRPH

[4] = test system: Fibrinogen (Alexa647-labelled); assay: Alexa647-fibrinogen binding to printed small molecules – biochemical, small-molecule microarray, 635/667 nm fluorescence, artefact control for SMM control-protein annotation, profiling panel (AID 1131); conditions: fibrinogen-A647 binding fluorescence, higher = more signal;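 note: z-score merges 667 nm fluorescence with per-spot signal-to-noise over triplicate slides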
[5] = target: Follistatin (Homo sapiens) (UniProt P19883); assay: FST protein binding to printed compounds – biochemical, small-molecule microarray, 635/667 nm fluorescence, primary screen (AID 1132); conditions: 635 nm fluorescence, higher = more signal
Chain of Follistatin (Homo sapiens) (P19883 whole entry, looked up): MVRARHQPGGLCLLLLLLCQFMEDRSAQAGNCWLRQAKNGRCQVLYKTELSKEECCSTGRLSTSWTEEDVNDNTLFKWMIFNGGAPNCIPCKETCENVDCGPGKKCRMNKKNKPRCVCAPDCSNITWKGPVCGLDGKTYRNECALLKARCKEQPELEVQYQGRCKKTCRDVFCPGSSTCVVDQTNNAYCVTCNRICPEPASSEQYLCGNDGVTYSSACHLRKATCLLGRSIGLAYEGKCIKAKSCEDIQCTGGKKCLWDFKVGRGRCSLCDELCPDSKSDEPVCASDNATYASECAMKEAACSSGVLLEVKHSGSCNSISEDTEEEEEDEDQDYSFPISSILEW

[6] = target: Fibroblast growth factor 2 (Homo sapiens) (UniProt P09038); assay: basic fibroblast growth factor binding to printed compounds – biochemical, small-molecule microarray, 635/667 nm fluorescence, primary screen (AID 1133); conditions: FGF2, fluorescence 635/667, higher = more signal
Chain of Fibroblast growth factor 2 (Homo sapiens) (P09038 whole entry, looked up): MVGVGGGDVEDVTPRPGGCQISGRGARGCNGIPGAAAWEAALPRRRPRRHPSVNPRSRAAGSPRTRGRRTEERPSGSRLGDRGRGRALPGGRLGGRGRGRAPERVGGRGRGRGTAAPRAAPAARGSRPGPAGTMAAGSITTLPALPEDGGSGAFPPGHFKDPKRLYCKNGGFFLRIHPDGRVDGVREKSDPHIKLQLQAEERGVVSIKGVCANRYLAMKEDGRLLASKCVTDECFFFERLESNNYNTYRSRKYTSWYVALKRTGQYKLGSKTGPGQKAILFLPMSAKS

[7] = JC-1 mitochondrial potential readout, lung cancer cells – cell-based, A549, JC-1 fluorescence, basal, 24 h, 100 nL, profiling panel (AID 1138); conditions: higher = more signal;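 note: A549 lung adenocarcinoma cells under basal conditions with no added stimulus; test concentration not given here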
Lefty1 = Lefty1 protein binding to printed compounds – biochemical, small-molecule microarray, 635/667 nm fluorescence, primary screen (AID 1139); conditions: fluorescence 635/667, higher = more signal
[8] = test system: wheat germ agglutinin (Triticum aestivum), Alexa647-labelled; assay: Alexa647-WGA lectin binding to printed small molecules – biochemical, small-molecule microarray, 635/667 nm fluorescence, artefact control for SMM control-protein annotation, profiling panel (AID 1140); conditions: WGA-A647 binding, 635 nm fluorescence, higher = more signal;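 note: score merges 667 nm feature emission with signal to noise over triplicate slides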
[9] = target: Luciferin 4-monooxygenase (Photinus pyralis) (UniProt P08659); assay: inhibition of purified Photinus pyralis luciferase – biochemical, luminescence, purified enzyme, 2006 set, primary screen (AID 1141); conditions: purified firefly luciferase, SteadyGlo luminescence, 30 min; higher = more signal, called active from +8 up or from −8 down;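 note: cell-free assay with purified firefly luciferase at 100 ng per well in PBS; test concentration not given here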
Chain of Luciferin 4-monooxygenase (Photinus pyralis) (P08659 whole entry, looked up): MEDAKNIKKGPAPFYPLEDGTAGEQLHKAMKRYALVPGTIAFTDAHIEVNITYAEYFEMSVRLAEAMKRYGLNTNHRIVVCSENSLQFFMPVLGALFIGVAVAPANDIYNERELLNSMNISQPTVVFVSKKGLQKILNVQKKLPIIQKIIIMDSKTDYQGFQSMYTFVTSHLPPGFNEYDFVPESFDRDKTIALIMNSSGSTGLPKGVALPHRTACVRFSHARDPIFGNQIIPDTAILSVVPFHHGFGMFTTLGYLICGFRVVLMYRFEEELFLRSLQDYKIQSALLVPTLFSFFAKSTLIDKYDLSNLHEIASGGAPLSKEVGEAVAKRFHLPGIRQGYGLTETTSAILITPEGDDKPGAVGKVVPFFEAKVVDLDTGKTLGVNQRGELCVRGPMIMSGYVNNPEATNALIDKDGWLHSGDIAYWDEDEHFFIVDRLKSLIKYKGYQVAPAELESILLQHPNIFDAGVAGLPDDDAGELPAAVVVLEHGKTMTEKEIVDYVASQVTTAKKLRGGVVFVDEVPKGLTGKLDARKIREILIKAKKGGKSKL

Compound	composite z-score [1]	composite z-score [2]	composite z-score [3]	composite z-score [4]	composite z-score [5]	composite z-score [6]	z-score [7]	composite z-score (Lefty1)	composite z-score [8]	z-score [9]
CCOC(=O)[C@H]1C/C=C/C[C@H](C(=O)OCC)C(=O)O[C@H]2[C@@H](OC)O[C@H](CO)[C@@H](OC(=O)Nc3ccc(C#N)cc3)[C@@H]2OC1=O	0.514	0.45	0.499	-0.274	0.336	0.121	-1.92	0.519	0.852	0.215 (inactive)
COc1ccc([Si](C)(C)[C@@H]2[C@@H](CCO)O[C@]3(C(=O)N(Cc4ccc(N5C(=O)COc6ccccc65)cc4)c4ccccc43)[C@H]2C)cc1	1.58	1.18	0.571	0.814	0.59	0.621	-0.342	0.955	0.978	0.686 (inactive)
COc1cc2c(cc1OC)CN(C(=O)[C@H]1[C@@H]3C(=O)O[C@@H](c4ccccc4)[C@@H](c4ccccc4)N3[C@@H](c3ccc(O)cc3)[C@]13C(=O)Nc1ccc(C#CCNC(N)=O)cc13)CC2	-0.327	-0.0403	0.0099	-0.231	1.29	0.967	-0.73	0.669	0.344	0.8 (inactive)
CC(C)(C)OC(=O)CC[C@]1(C(=O)NCC(O)CO)COC(c2ccc(OCCCO)cc2)=N1 (stereo not given in full)	1.97	1.22	0.472	0.936	-0.255	-0.473	-0.328	-0.35	0.879	0.438 (inactive)
O=C1NC(=O)C2C1C=CC(C(O)Cc1ccccc1)N2Nc1ccc(Cl)cc1Cl (stereo not given)	0.432	-0.364	0.247	0.773	0.178	-0.644	2.92	-0.695	0.834	0.981 (inactive)
CCCCCN1CC=CC23O[C@@H]4/C=C\CCCOC(=O)C4[C@H]2C(=O)N(C(CO)C(C)C)[C@@H]3C1=O (stereo not given in full)	-0.208	-0.376	-0.295	-0.796	0.0945	-0.603	-0.46	0.418	0.869	0.451 (inactive)
COCCOC(=O)N1C(=O)[C@@]2(c3cc(C#CCCO)ccc31)[C@H](c1ccc(OCCO)cc1)N1[C@H](c3ccccc3)[C@H](c3ccccc3)OC(=O)[C@H]1[C@@H]2C(=O)N1CCN(c2ncccn2)CC1	1.05	1.18	0.307	0.756	1.3	1.32	-1.04	1.37	0.624	-0.836 (inactive)
COc1cc2c(cc1O)C=[N+](Cc1cccc(OC(F)(F)F)c1)CC2	-0.131	-0.566	0.185	-0.636	0.318	-0.0744	2	-0.285	1.01	-0.847 (inactive)
COC(=O)[C@@]1(Cc2ccc(OC)cc2)[C@H]2c3cc(C(=O)N(C)C)n(CCN4CNCC4=O)c3C[C@H]2CN1C(=O)c1ccccc1	0.492	0.803	0.598	0.151	-0.589	-0.294	1	-0.44	0.459	2.82 (inactive)
C=CCC(OC(C)=O)[C@@H]1[C@@H](N(Cc2ccc(-c3cccc(C(F)(F)F)c3)o2)C(=O)c2ccc(-c3ccccc3)cc2)c2cc(OCCCO)ccc2N1C(=O)c1ccc(-c2ccccc2)cc1 (stereo not given in full)	-0.674	-0.714	-0.045	-0.557	0.47	-0.0003	0.872	0.164	-0.0266	-0.277 (inactive)
CC(C)(C)C(=O)N[C@@H](c1ccc(Cl)cc1)[C@]1(C)C[C@H]1C1CCCCC1	0.893	1.21	1.19	1.02	0.279	-0.386	2.63	-0.775	0.537	0.542 (inactive)
COCCOC(=O)N1C(=O)[C@@]2(c3cc(C#Cc4ccc(OC)cc4)ccc31)[C@H](c1ccc(O)cc1)N1[C@H](c3ccccc3)[C@H](c3ccccc3)OC(=O)[C@H]1[C@@H]2C(=O)NC[C@H](O)c1ccccc1	0.522	1.22	-0.0575	0.994	1.3	1.4	-1.51	1.33	0.623	1.05 (inactive)
COCCOC(=O)N1C(=O)[C@@]2(c3cc(C#CCCO)ccc31)[C@H](C(=O)Nc1nc3ccccc3s1)[C@H]1C(=O)O[C@H](c3ccccc3)[C@H](c3ccccc3)N1[C@@H]2c1ccc(OCCO)cc1	0.738	0.957	0.128	0.944	1.27	1.65	-2.4	1.26	0.482	-2.56 (inactive)
C=CCNC(=O)[C@@H]1[C@H]2C(=O)O[C@H](c3ccccc3)[C@H](c3ccccc3)N2[C@H](c2ccc(OCCO)cc2)[C@@]12C(=O)Nc1ccc(C#CCCO)cc12	2.72	1.19	1.17	0.979	1.16	1.68	0.103	1.52	0.687	-0.947 (inactive)
O=C1OCCC=C[C@H]2OC34C=CCN(CCN5CCOCC5)C(=O)[C@H]3N(CCCCCCO)C(=O)[C@@H]4C12 (stereo not given in full)	0.626	-0.525	0.604	-1	-0.061	-0.486	0.884	0.0839	-0.255	-0.892 (inactive)
CCN(CC)c1ccc(N2CC=CC34O[C@@H]5/C=C\CCCOC(=O)C5[C@H]3C(=O)N(CCO)[C@@H]4C2=O)cc1 (stereo not given in full)	0.449	-0.57	-0.724	-0.837	-0.654	-1.03	-0.73	-0.2	-0.875	-0.312 (inactive)

Compound	composite z-score [1]	composite z-score [2]	composite z-score [3]	composite z-score [4]	composite z-score [5]	composite z-score [6]	z-score [7]	composite z-score (Lefty1)	composite z-score [8]	z-score [9]
COC(=O)[C@@]1(Cc2ccc(F)cc2)[C@H]2c3cc(C(=O)N(C)C)n(Cc4nc5ccccc5[nH]4)c3C[C@H]2CN1C(=O)c1ccccc1	1.11	1.28	0.187	0.843	0.526	-0.634	-0.0117	-0.0816	0.488	-0.625 (inactive)
COc1ccc(C(O)C2C=CC3C(=O)NC(=O)C3N2Nc2ccccn2)c2ccccc12 (stereo not given)	0.516	-0.609	-0.106	0.0992	0.488	0.524	-1.15	-0.0665	0.788	-1.46 (inactive)
O=C1O[C@H](c2ccccc2)[C@H](c2ccccc2)N2[C@H]1[C@@H](C(=O)NC[C@H](O)c1ccccc1)[C@]1(C(=O)Nc3ccccc31)[C@H]2c1ccc(OCCO)cc1	1.77	1.2	1.06	0.743	0.992	0.655	-0.253	0.0702	0.864	-0.609 (inactive)
CC(=O)NCCCC[C@@H]1NC(=O)[C@@H]2C[C@H](C(=O)NCCCCN(C)C)[C@H](c3cccc(OCCO)c3)N2C1=O	0.605	-0.158	-0.208	-0.908	1.21	1.08	-0.446	0.471	-0.159	0.603 (inactive)
CC(C)[C@@H](CO)NC(=O)[C@H]1[C@@H](c2ccccc2)N(c2ccccc2)O[C@@H]1C	0.398	-0.253	-0.168	0.0711	0.104	0.0808	0.204	0.216	0.149	-0.21 (inactive)
COCCOC(=O)N1C(=O)[C@@]2(c3cc(C#CC4=CCCCC4)ccc31)[C@H](C(=O)Nc1nc3ccccc3s1)[C@H]1C(=O)O[C@H](c3ccccc3)[C@H](c3ccccc3)N1[C@@H]2c1ccc(OCCO)cc1	0.424	1.07	0.147	0.192	1.18	0.898	-1.99	0.726	0.253	-5.3 (inactive)
C[C@@H]1ON(c2cccc(C(=O)OC(C)(C)C)c2)[C@H](c2ccc(Br)cc2)[C@H]1C(=O)N1C(=O)OC[C@H]1Cc1ccccc1	0.556	0.77	0.306	0.937	1.21	0.735	1.63	0.766	0.106	-0.68 (inactive)
CCCC=C(CCC)[C@@H](NS(=O)(=O)c1cccs1)c1ccc(C(=O)OC)cc1	1.16	1.17	0.496	1.02	0.825	-0.186	-2.96	-0.3	1.17	0.917 (inactive)
COc1ccc(C(=O)O[C@H]2CC[C@]3(C)C4=C(CCC3C2(C)C)[C@]2(C)CC[C@H]([C@H](C)CCCC(C)C)[C@@]2(C)CC4)cc1 (stereo not given in full)	0.541	0.607	-0.0307	0.206	0.625	0.483	1.41	0.493	0.103	-0.384 (inactive)
COc1ccc([Si](C)(C)[C@H]2[C@H](CC(=O)N3CCC[C@H]3CO)O[C@@]3(C(=O)N(Cc4cccc(N5C(=O)c6cccc7cccc5c67)c4)c4ccccc43)[C@@H]2C)cc1	0.874	0.614	0.209	0.94	1.17	0.7	1.57	1.52	0.571	-0.75 (inactive)
CC(C)C[C@@H]1NC(=O)[C@H]2C[C@@H](C(=O)NCCCCCCN(C)C)[C@@H](c3ccc(O)cc3)N2C1=O	2.44	0.977	0.34	0.357	1.35	1.29	-0.0361	1.19	0.115	-0.263 (inactive)
COCCCNC(=O)C1N=C(c2ccc(OCCCO)cc2)N(c2ccccc2)O1 (stereo not given)	1.38	1.03	0.234	0.95	1.11	0.555	0.735	0.517	0.569	-10.5 (active)
O=C1OCCC/C=C\[C@H]2OC34C=CCN(CCN5CCOCC5)C(=O)[C@H]3N(CCCO)C(=O)[C@@H]4C12 (stereo not given in full)	-0.851	-0.786	-0.253	-1.16	-0.803	-0.506	-0.278	-0.483	0.023	0.266 (inactive)
C=CC[C@@]1(C(N)=O)N=C(c2ccc(OCCCO)cc2)O[C@@H]1c1ccccc1CN=[N+]=[N-]	2.78	1.17	-0.111	0.968	1.08	0.107	-0.95	-0.344	1.52	-1.35 (inactive)
C=C(COC)/C(=C/C[C@@H](OC(C)=O)c1ccc(OCCO)cc1)c1cc(C(=O)OC)ccc1OC	0.531	1.21	0.481	-0.367	1.25	1.5	0.371	1.19	0.195	-0.371 (inactive)
